This note sets out measurements from PubChem BioAssay AID1159580 (chemical genetic matrix, 2015).

SMILES strings stand for the structures. Out of some 5,500 compounds screened, about 2,000 (36%) were called active. Inconclusive results (about 18%) are left out. Cut-off read from the data, not from the text of the source: active = normalized growth mostly below about 0.91 (no sharp cut-off); inconclusive = no clear call, values can overlap the other calls; inactive = mostly above about 0.92. The list shows a part of the results.

The nature of the assay: chemical genetic growth profiling, strain panel (AID 1159580).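 Note: tested at 20 µM; growth read once vehicle control cultures reached saturation at 30 °C; 1 = growth at the plate median or of vehicle wells; lower values mean less growth of the strain.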 Particulars: S. cerevisiae deletion strains, growth OD.
[1] abbreviates: locus YAL013W, strain DEP1, hits give low values.
Setting [2] is: locus YAL040C, strain CLN3, hits give low values.
The mark [3] stands for this setting: locus YCL061C, strain MRC1 (second series), hits give low values.
The mark [4] stands for this setting: locus YDR363W, strain ESC2, hits give low values.
The mark [5] stands for this setting: locus YER002W, strain NOP16, hits give low values.
The mark [6] stands for this setting: locus YGR078C, strain PAC10, hits give low values.
The mark [7] stands for this setting: locus YMR307W, strain GAS1, hits give low values.
The mark [8] stands for this setting: locus YNL153C, strain GIM3, hits give low values.
Where [9] appears, read: locus YNL197C, strain WHI3, hits give low values.
Where [10] appears, read: locus YNL224C, strain SQS1, hits give low values.
The mark [11] stands for this setting: locus YNL322C, strain KRE1, hits give low values.
The mark [12] stands for this setting: locus YOR083W, strain WHI5 (second series), hits give low values.
[13] abbreviates: locus YDR150W, strain NUM1, hits give low values.
Setting [14] is: locus YJR075W, strain HOC1, hits give low values.
Where [15] appears, read: locus YNL175C, strain NOP13, hits give low values.
[16] abbreviates: locus YPL055C, strain LGE1, hits give low values.

Regarding `O=C(CCCN1CCC(O)(c2cccc(C(F)(F)F)c2)CC1)c1ccc(F)cc1`, the normalized growth is, setting by setting: under setting [1], 0.832 (active); under setting [2], 1.01 (inactive); under setting [3], 0.974 (inactive); under setting [4], 0.851 (active); under setting [5], 1.03 (inactive); under setting [6], 0.985 (inactive). Besides, the normalized growth under setting [7] is 0.818 (active); the normalized growth under setting [8] is 0.961 (inactive); the normalized growth under setting [9] is 1.05 (inactive); the normalized growth under setting [10] was 1.13 [resistant] (active); the normalized growth under setting [11] is 0.882 (active); the normalized growth under setting [12] was 1.04 (inactive).

Take `COc1ccccc1N1CCN(CCN(C(=O)c2ccc(F)cc2)c2ccccn2)CC1`: the normalized growth under setting [1] is 0.995 (inactive); the normalized growth under setting [2] is 1.01 (inactive); the normalized growth under setting [3] was 1 (inactive); the normalized growth under setting [13] is 0.999 (inactive); the normalized growth under setting [4] was 1.02 (inactive); the normalized growth under setting [5] is 1.01 (inactive). In addition, the normalized growth reads like this: under setting [6], 1.01 (inactive); under setting [14], 1.01 (inactive); under setting [7], 0.993 (inactive); (locus YNL128W, strain TEP1, hits give low values) 1 (inactive); under setting [8], 1.01 (inactive); under setting [15], 1.01 (inactive). Further, the normalized growth by setting is: under setting [9], 0.998 (inactive); under setting [10], 1 (inactive); under setting [12], 1.01 (inactive); under setting [16], 1.01 (inactive); (locus YPL241C, strain CIN2, hits give low values) 1 (inactive).

On to `CCNC(=O)N1CCN(CCCC(c2ccc(F)cc2)c2ccc(F)cc2)CC1`, for which the normalized growth under setting [2] is 0.994 (inactive); the normalized growth under setting [3] was 0.99 (inactive); the normalized growth under setting [13] is 0.982 (inactive); the normalized growth under setting [4] was 1.04 (inactive); the normalized growth under setting [5] is 1 (inactive); the normalized growth under setting [14] was 0.988 (inactive). Also, the normalized growth is 0.988 (inactive) (locus YMR263W, strain SAP30, hits give low values); 1.03 (inactive) under setting [15]; 1.02 (inactive) under setting [9]; 1.04 (inactive) under setting [10]; 0.974 (inactive) under setting [11]; 1 (inactive) under setting [12]. The normalized growth under setting [16] was 0.916 (inactive).
